Several values for one entry are separate records, joined by “and”; a condition that tells them apart may be missing. Equal entries are not always repeated.
test: viability loss with induced miR-34 in A549 – imaging, A549 dox-inducible miR-34, nuclei and caspase counts, primary screen (AID 1347080); settings: A549 miR-34 inducible, Hoechst nuclei count, 48 h; measured here: total cells with miR-34 induction; stronger effect = lower value; also: test concentration not given here

Compound	cell count
C[C@@H]1CN(CCCn2c3ccccc3c3ccccc32)C[C@H](C)N1	8000
Oc1c(I)cc(I)c2cccnc12	10900
O=C1C(O)=C(O)C(=O)C(O)=C1O	9350 and 12000
Oc1ccc(Cl)c2cccnc12	10900
CN1CCN(c2cc3c(cc2F)c(=O)c(C(=O)O)cn3-c2ccc(F)cc2)CC1	6840
CO/N=C1\CN(c2nc3c(cc2F)c(=O)c(C(=O)O)cn3C2CC2)CC1CN (stereo not drawn)	10700
OCc1ccccc1O	10600
O=C1OC(c2ccc(O)cc2)(c2ccc(O)cc2)c2ccccc21	10900
C=CCc1ccc(O)c(OC)c1	11000
NC(=O)c1ccc([N+](=O)[O-])cc1Cl	11800
C=Cc1c(C)c2cc3[nH]c(cc4nc(cc5nc(cc1[nH]2)C(C)=C5CCC(=O)O)C(CCC(=O)O)=C4C)c(C)c3C=C	9230
COc1ccc(CN(CCN(C)C)c2ncccn2)cc1	11900
CC(=O)Nc1ccc(S(=O)(=O)Nc2ccc([N+](=O)[O-])cc2)cc1	11400
CC(=O)OCC(COC(C)=O)OC(C)=O	10700
CCN(CC)CC1CCCCN1CC(=O)N1c2ccccc2C(=O)Nc2cccnc21 (stereo not drawn)	10100 and 9240
OCc1cccnc1	8900
COc1ccc(C2C(=O)c3ccccc3C2=O)cc1	11100
CC(=O)NO	11300
Cc1cc(C(C)(C)C)c(O)c(C(C)(C)C)c1	10700

Compound	cell count
NC(=O)NC(=O)Cc1ccccc1	11800
CC1CCC(NC(=O)N(CCCl)N=O)CC1 (stereo not drawn)	9380
O=C(O)[C@@H]1[C@H]2C[C@H]3c4[nH]c5ccccc5c4CCN3C[C@@H]2CC[C@@H]1O	7540
O=C(CCBr)N1CCN(C(=O)CCBr)CC1	6360
CCOC(N)=O	11200
CC(C)NC[C@@H](O)COc1cccc2ccccc12	8050
CNCCCCOc1ccccc1Cc1ccccc1	7470 and 8010
COc1cc(C)c(Cc2cnc(N)nc2N)cc1OC	9440
CC[N+](C)(CC)CCOC(=O)C(O)(c1ccccc1)C1CCCCC1 (stereo not drawn)	8830
Nc1ccc(C(=O)O)cc1	10600
O=C(OCc1ccccc1)c1ccccc1	12000
CCCCCCc1ccc(O)cc1O	11000
CO[C@@]1(NC(=O)C(C(=O)O)c2ccc(O)cc2)C(=O)N2C(C(=O)O)=C(CSc3nnnn3C)CO[C@@H]21 (stereo partly drawn)	11300
CCCCCC(C)N (stereo not drawn)	11000
NC(=O)c1ccccc1O	11700
C=C[C@@]1(C)CC(=O)[C@]2(O)[C@@]3(C)[C@@H](O)CCC(C)(C)[C@@H]3[C@H](O)[C@H](OC(C)=O)[C@@]2(C)O1	9780
O=C(O)CCCCC1CCSS1 (stereo not drawn)	6920
Nc1c2c(nc3c1CCC3)CCCC2	10500
CC(=O)OCC1=C(C(=O)O)N2C(=O)[C@@H](NC(=O)CSc3ccncc3)[C@H]2SC1	11600

From PubChem BioAssay
